# Only some compounds are listed: those with a hit (about 3.4% of all), similar ones and a draw of the others.
# PAX8 reporter – inhibitors of PAX8-driven TPO luciferase reporter, primary screen, RMG-I cells, single concentration | hit rate 1.2% among 360,000 | SteadyGlo, 24 h | inhibition, % at 12.6 µM;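 active means mean replicate inhibition at least 60% with every replicate also reaching 60%; inconclusive means only one of the two criteria is met; inactive means mean below 60% and not all replicates reaching 60%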;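 further: luciferase light reporting Pax8 driven TPO promoter activity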
# SIRT5 inh – SIRT5 desuccinylase inhibitors, primary screen, biochemical, fluorescence imaging, single point, set 5; NAD-dependent protein deacylase sirtuin-5, mitochondrial (Homo sapiens), Q9NXA8; Purified SirT5, succinyl-peptide AMC, trypsin-coupled fluorescence; inhibition, % at 15 µM; hit rate 1.1% among 330,000; AID 652115, 2013; in the data active means inhibition above about 15%; inconclusive means no clear call, values can overlap the other calls
# Target sequence (Q9NXA8 whole entry, looked up): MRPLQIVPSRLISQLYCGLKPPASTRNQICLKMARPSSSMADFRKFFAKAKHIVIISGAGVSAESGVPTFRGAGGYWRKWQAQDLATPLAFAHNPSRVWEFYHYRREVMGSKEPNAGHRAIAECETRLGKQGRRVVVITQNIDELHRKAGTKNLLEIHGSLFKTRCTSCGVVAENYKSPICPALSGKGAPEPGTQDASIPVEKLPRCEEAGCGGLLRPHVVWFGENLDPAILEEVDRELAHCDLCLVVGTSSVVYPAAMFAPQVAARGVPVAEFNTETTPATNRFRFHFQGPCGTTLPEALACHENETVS
# PGC1a acetyl inh – inhibitors of PGC1a acetylation signal, primary screen, cell-based, U2OS, AlphaScreen, inhibitor mode | inhibition, % at 15.6 µM | AID 651687, 2012 | AlphaScreen anti-acetyl-lysine; with virally co-expressed GCN5 acetyltransferase | hit rate 0.17% among 350,000;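 active means every replicate shows inhibition of at least 40%; inconclusive means mean inhibition at least 40% but some replicate below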
# Ecoli rRNA inh – reduced GFP signal of wild-type E. coli, primary screen, bacterial rRNA inhibitor project, GFP/RFP fluorescence, OD600, single point; AID 720706, 2013; GFP signal change (wild-type ribosome), % (test concentration not listed); E. coli WT GFP vs humanized-ribosome RFP mutants, 24 h; hits give low values; DMSO median 0, no signal -100; hit rate 1.6% among 350,000;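 active means significant combined selectivity score with lowered wild-type GFP, culture density cut under 30%, mutant RFP and density less affected; inactive means any of these conditions unmet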
# LGR2 antag – inhibitors of bursicon-induced LGR2 CRE-luciferase signal, primary screen, cell-based, HEK293, CRE-luciferase reporter, bursicon stimulation. hit rate 0.35% among 380,000. Drosophila bursicon receptor LGR2 (rickets). AID 720647, 2013. inhibition, % at 9.99 µM. bursicon-stimulated, 4 h;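 active means drop in luminescence signal, shown as inhibition above about 50% in the replicate tests, limit read from the data, passing the limit was not always enough; inconclusive means probably only some replicates passing the limit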;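 further: agonist challenge used bursicon conditioned medium at about half maximal strength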
# EWS-Fli block – EWS/Fli-driven NR0B1 reporter inhibitors, primary screen, A673 cells, NR0B1 luciferase, luminescence, MLPCN library; viability-normalised; inhibition, % at 12.6 µM; hit rate 0.67% among 350,000; AID 651661, 2012;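 active means mean inhibition of at least 50% after viability correction, with every replicate also passing that limit; inconclusive means mean reaches 50% but only one of two replicates passes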;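 further: firefly luciferase signal divided by Alamar Blue viability fluorescence both relative to DMSO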
# Numbers stand for hits; n = inactive; u = inconclusive; x = no result given.
SMILES,PAX8 reporter,SIRT5 inh,PGC1a acetyl inh,Ecoli rRNA inh,LGR2 antag,EWS-Fli block
CN1CCN(C(=O)C[C@H]2CC[C@@H]3[C@H](COC[C@H](O)CN3Cc3ccc4c(c3)OCO4)O2)CC1,n,n,n,n,n,n
Cc1cccc(C)c1-n1nnnc1C(c1ccnc2ccccc12)N1CCN(CCN(C)C)CC1 (stereo not drawn),n,n,x,n,n,n
O=C(/C=C/c1cccc([N+](=O)[O-])c1)Nc1cccc(NC(=O)c2ccco2)c1,n,n,x,n,n,n
COc1cc2c(cc1OC)CN(C(=O)[C@H]1[C@@H]3C(=O)O[C@@H](c4ccccc4)[C@@H](c4ccccc4)N3[C@@H](c3ccccc3OCCO)[C@]13C(=O)Nc1ccc(C#CC4=CCCCC4)cc13)CC2,n,n,x,x,x,n
CCOc1ccc(Nc2nc(N)nc(CCl)n2)cc1,110,n,n,x,x,n
CNC(=O)CSc1nc2cccnc2n1C1CCCCC1,n,n,n,n,n,n
C/C=C/c1ccc2c(c1)O[C@H](CN(C)Cc1ccccc1)[C@@H](C)CN([C@H](C)CO)S2(=O)=O,n,n,n,n,n,n
O=C(Cc1cccc2ccccc12)OCn1nnc2ccccc2c1=O,n,n,n,-18,n,n
O=C(Nc1ccc(N2CCOCC2)cc1)c1cc2c(s1)CCCCC2,n,n,x,-22,n,n
C[C@H]1CCCCO[C@H](CN(C)C(=O)Nc2cccc3ccccc23)[C@@H](C)CN([C@@H](C)CO)C(=O)c2cc(NS(=O)(=O)c3ccc(Cl)cc3)ccc2O1,82,n,n,n,n,n
CC(C)Oc1ccc(C(=O)Nc2nc3ccccc3[nH]2)cc1,68,n,x,n,94,81
Cc1oc2ccc(OCc3ccc(Br)cc3)cc2c1C(=O)O,n,n,n,-26,n,n
Cc1cccc(S(=O)(=O)N2CC[C@@H]3[C@H]2c2cc(C#Cc4cccc(F)c4)ccc2N[C@@H]3CO)c1,n,n,n,n,n,n
COc1ccc(S(=O)(=O)N2CCCCN3[C@H](C2)[C@H](c2ccc(C#CC(C)C)cc2)[C@@H]3CO)cc1,102,16,n,n,n,n
CCOC(=O)c1c(SCCN2CCCC2)n(-c2ccccc2)c(=S)n(-c2ccccc2)c1=O,n,n,x,n,n,61
CN(C)C(CNC(=O)c1cc(S(=O)(=O)N(C)c2ccccc2)ccc1Cl)c1cccs1 (stereo not drawn),n,n,n,-35,n,n
COc1cc(/C=C2\C(=N)N3N=C(S(C)(=O)=O)SC3=NC2=O)cc(OC)c1OCCOc1ccc(C)cc1,n,20,x,n,n,n
O=C(CN1C(=O)NC2(CCCC2)C1=O)Nc1ccc(S(=O)(=O)N2CCOCC2)cc1,n,18,n,n,n,n
O=C(N[C@@H]1CC[C@H](CCNS(=O)(=O)c2ccccc2)O[C@H]1CO)c1cnccn1,n,27.7,n,n,n,n
C[C@@H]1CN([C@H](C)CO)C(=O)c2cc(NC(=O)Nc3ccc(F)cc3)ccc2O[C@H]1CN(C)Cc1ccc(C(F)(F)F)cc1,68,n,n,n,n,n
CCCCN1C(=O)C(O)=C(C(C)=O)C1c1ccccc1[N+](=O)[O-] (stereo not drawn),n,24.0,x,n,n,n
Cc1cc(F)ccc1NC(=O)C1CSC2(C)CCC(=O)N12 (stereo not drawn),n,18,x,n,n,n
C[C@H](CO)N1C[C@H](C)[C@@H](CN(C)C(=O)Nc2ccc3c(c2)OCO3)Oc2cc(C3=CCCCC3)ccc2S1(=O)=O,n,n,n,n,n,n
CN(C)CCCN(C(=O)c1ccc([N+](=O)[O-])s1)c1nc2cc3c(cc2s1)OCCO3,n,n,x,n,n,x
CCC(C)(C)NC(=S)Nc1ccc(-c2nc3ccc(C)cc3s2)cc1,n,n,n,x,x,n
Cc1cc(C(=O)COc2cc(F)ccc2[N+](=O)[O-])c(C)n1C1CC1,n,n,n,-29,n,n
COc1ccc(-c2csc(C3=C(O)CN(C(C)C)C3=N)n2)cc1OC,n,n,n,-35,n,n
C[C@@H]1CN([C@@H](C)CO)C(=O)c2cccc(NC(=O)NC3CCCCC3)c2O[C@H]1CN(C)Cc1ccc(C(F)(F)F)cc1,x,n,n,n,n,n
